Screening data as filed in PubChem.
A selection: hits, their analogues and other compounds. The true share with any hit is near 21%.
Gal4-VP16 FLuc: inhibits Gal4-VP16 luciferase reporter, ROR gamma counter-screen. Drosophila S2 Gal4-VP16 UAS-luciferase, luminescence, 20 h. Potency, µM (doses to about 53.6 µM), for the others: top-dose activity, negative = inhibition, actives largely listed as inhibitors. 310,000 compounds, 3.5% hits. AID 2546;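 note: Gal4-VP16 expression switched on by copper sulfate through the metallothionein promoter; potency is the fitted concentration of half-maximal effect; nearly all actives have a fitted effect of over 50% in size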
TDP1 cell CPT: growth inhibition of DT40 Tdp1-/-;hTDP1 cells with camptothecin (screen for TDP1 inhibitors) | chicken DT40 Tdp1-/-;hTDP1 cells + 20 nM CPT, ATP luminescence, 48 h | Potency, µM (series often up to 46.2 µM), inactives show top-dose activity change, negative = growth inhibition, most hits filed as inhibitors | 420,000 compounds, 12% hits; note: potency is the fitted concentration of half-maximal effect; nearly all actives have a fitted effect of over 55% in size
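Cell growth measured by CellTiter-Glo luminescence after a minimum 48 h, 37 C compound exposure with 20 nM CPT in Tdp1-knockout DT40 cells stably expressing hTDP1, seeded 400/well; qHTS titration format.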
TDP1 cell noCPT: qHTS for Inhibitors of human tyrosyl-DNA phosphodiesterase 1 (TDP1): qHTS in cells in absence of CPT | 420,000 compounds, 15% hits | Potency, µM (titrated, usually from 46.2 µM), without a hit: at the highest dose activity change, negative = growth inhibition, actives largely listed as inhibitors | DT40 Tdp1-/- hTDP1 cells, no CPT, ATP luminescence, 48 h | AID 686978, 2013; note: potency is the fitted concentration of half-maximal effect; nearly all actives have a fitted effect of over 55% in size
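DT40 Tdp1-/-;hTDP1 cells, no CPT (DMSO vehicle only), 400 cells/well; compounds pin-transferred; ≥48 hr, 37 °C; CellTiter-Glo 30 min RT dark, luminescence read.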
RORg inh: ROR gamma (mouse) transcription inhibition; Drosophila S2 Gal4-RORgamma UAS-luciferase reporter, 20 h; AID 2551; Potency, µM (doses to about 53.6 µM), for inactives: at the highest dose activity change, negative = inhibition, usual class: inhibitors; 310,000 compounds, 5.4% hits; note: potency is the fitted concentration of half-maximal effect; nearly all actives have a fitted effect of over 60% in size
Target sequence (P51450 whole entry, looked up, the tested form may be a part): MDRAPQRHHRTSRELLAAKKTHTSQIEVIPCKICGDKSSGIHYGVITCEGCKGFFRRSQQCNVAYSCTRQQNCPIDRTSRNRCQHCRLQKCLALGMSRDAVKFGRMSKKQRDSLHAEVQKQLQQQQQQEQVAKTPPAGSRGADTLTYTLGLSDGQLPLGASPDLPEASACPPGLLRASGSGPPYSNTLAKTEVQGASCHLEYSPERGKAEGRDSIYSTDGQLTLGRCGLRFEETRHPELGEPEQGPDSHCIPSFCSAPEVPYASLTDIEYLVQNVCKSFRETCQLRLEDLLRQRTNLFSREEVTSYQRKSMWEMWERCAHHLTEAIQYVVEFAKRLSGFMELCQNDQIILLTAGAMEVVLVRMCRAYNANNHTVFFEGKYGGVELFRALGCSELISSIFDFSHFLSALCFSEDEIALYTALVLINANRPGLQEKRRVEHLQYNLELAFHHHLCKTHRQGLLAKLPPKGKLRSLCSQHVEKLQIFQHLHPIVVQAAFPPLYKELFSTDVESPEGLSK
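Drosophila Schneider cells stably carrying a metallothionein-driven Gal4 DBD–ROR gamma fusion and a UAS-Photinus luciferase reporter were exposed to compound for 1 hr, then induced with copper sulfate (700 uM final) for 20 hr at ambient temperature before luminescence reading.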
IL1B secr inh: inhibitors of inflammasome signaling (IL-1 beta secretion); THP-1 LPS/ATP IL-1B secretion, AlphaLISA, 16 h; active compounds read low; activity change, % at 57.5 µM; 360,000 compounds, 4.7% hits; in the data active = activity change below about -50%; inconclusive = mostly about -30% to -49%
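THP-1 cells pretreated 1 hr with compounds (up to 57.5 uM final), then stimulated with LPS (250 ng/mL final) plus ATP (1.25 mM final); secreted IL-1B measured by AlphaLISA after 16 hr, decreased signal indicating inhibition.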
ELG1 DNA repair: ELG1-dependent DNA repair inhibition | HEK293T ELG1-luciferase reporter, luminescence, 16 h; DNA damage induced by 5-fluorouridine | Potency, µM (highest dose often 46.1 µM), for inactives: at the highest dose activity change, negative = inhibition, actives largely listed as inhibitors | 330,000 compounds, 2.3% hits | AID 504467; note: potency is the fitted concentration of half-maximal effect; nearly all actives have a fitted effect of over 55% in size
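Overnight (16 hr) co-exposure of 2,000 cells/well to 5-fluorouridine and compound at 37 °C preceded detection. Luciferase was quantified via ONE-Glo luminescence; loss of signal denotes inhibition.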
Starred values were filed as active, the others as inactive; ! = a repeat was not active. Unless noted, calls come from the whole dose curve; as a rule, active = well fitted curve in the direction sought with a large enough effect; inconclusive = small, poorly fitted or top-dose-only effect, or another doubt; inactive = no such curve, though single readings can be large; an effect the other way counts as inactive or inconclusive. % is set by controls: 0 for no effect and ±100 for the full control effect.

For COc1ccc(C(=O)NCCC2=CCCCC2)cc1 the results were Gal4-VP16 FLuc inconclusive, TDP1 cell CPT inconclusive, TDP1 cell noCPT inconclusive, RORg inh 13µM*, IL1B secr inh 0 and ELG1 DNA repair inconclusive.
COc1cc(NC(=O)Cn2nnnc2-c2ccccc2F)cc(OC)c1OC was read as TDP1 cell CPT -13% and TDP1 cell noCPT -21%.
For COc1ccccc1C(=O)Nc1ccc2c(c1)OCCO2 the results were Gal4-VP16 FLuc inconclusive, TDP1 cell CPT inconclusive, TDP1 cell noCPT inconclusive, RORg inh inconclusive, IL1B secr inh -15 and ELG1 DNA repair inconclusive.
Screening CCOc1ccc(CN2CCCC(CO)(Cc3ccccc3F)C2)cc1 (stereo not given) returned Gal4-VP16 FLuc -10%, TDP1 cell CPT inconclusive, TDP1 cell noCPT inconclusive, RORg inh -17%, IL1B secr inh -56* and ELG1 DNA repair -13%.
`Cc1ccc(-c2nn(CC(=O)N3CCOCC3)c(=O)c3ccccc23)cc1S(=O)(=O)N(C)C` gave Gal4-VP16 FLuc -5%, TDP1 cell CPT 0%, TDP1 cell noCPT -12%, RORg inh 7%, IL1B secr inh -1 and ELG1 DNA repair 2%.
For CC1CCN(C(=O)CCc2nnc3ccc(NCCCN4CCCC4=O)nn23)CC1 the results were Gal4-VP16 FLuc 2%, TDP1 cell CPT -17%, TDP1 cell noCPT 1%, RORg inh 0%, IL1B secr inh 31 and ELG1 DNA repair 10%.
O=C(COc1ccc(F)cc1Br)NCc1nnc2ccccn12 was read as TDP1 cell CPT -17%, TDP1 cell noCPT -10%, IL1B secr inh -2 and ELG1 DNA repair 12%.
For COc1ccc(CNc2cccc3[nH]c(C(F)(F)F)nc23)cc1OC the results were Gal4-VP16 FLuc -16%, TDP1 cell CPT inconclusive, TDP1 cell noCPT 21µM*, RORg inh 4%, IL1B secr inh -9 and ELG1 DNA repair 26µM*.
CCOc1ccc(N(Cc2cc3cc(OC)ccc3[nH]c2=O)C(=O)C2CCCO2)cc1 (stereo not given) was read as Gal4-VP16 FLuc -7%, TDP1 cell CPT inconclusive, TDP1 cell noCPT 18µM*, RORg inh inconclusive, IL1B secr inh -11 and ELG1 DNA repair -1%.
CCOC(=O)c1sc(N)nc1C(F)(F)F was read as TDP1 cell CPT -1%, TDP1 cell noCPT inconclusive and IL1B secr inh 13.
For CCN(CC)S(=O)(=O)c1ccc2c(c1)nc(SCC(=O)N1CCCCCC1)n2-c1ccc(OC)cc1 the results were Gal4-VP16 FLuc 12%, TDP1 cell CPT 15µM*, TDP1 cell noCPT 23µM*, RORg inh 1%, IL1B secr inh inconclusive and ELG1 DNA repair 5.2µM*.
OC(CNCCC(c1ccccc1)c1ccccc1)COc1ccccc1 (stereo not given) was read as Gal4-VP16 FLuc -29%, TDP1 cell CPT 13µM*, TDP1 cell noCPT 13µM*, RORg inh inconclusive, IL1B secr inh -105* and ELG1 DNA repair -5%.
Screening C=CCNC(=S)Nc1ccc2nsnc2c1 returned Gal4-VP16 FLuc 6%, TDP1 cell CPT 1%, TDP1 cell noCPT -5%, RORg inh -32%, IL1B secr inh 5 and ELG1 DNA repair inconclusive.
CCNC(=O)C1CCCN(C(=O)c2ccc3c(c2)OCO3)CC1 (stereo not given) was read as TDP1 cell CPT -15%, TDP1 cell noCPT 6% and IL1B secr inh 13.
CC1C(=O)N(Cc2cn(CCC3OCCO3)nn2)CCS(=O)(=O)N1Cc1ccc(-c2cccc(N(C)C)c2)cc1 (stereo not given) was read as TDP1 cell CPT 9.2µM*, TDP1 cell noCPT 16µM* and IL1B secr inh -6.
CCOC(=O)c1c(NC(=O)CSc2cn(CCNC(=O)c3ccc(OC)cc3)c3ccccc23)sc2c1CCC2 was read as TDP1 cell CPT inconclusive and TDP1 cell noCPT -29%.
For O=C(CS(=O)(=O)c1ccc(F)cc1)Nc1nnc(-c2cccs2)o1 the results were TDP1 cell CPT 2%, TDP1 cell noCPT 1%, IL1B secr inh 3 and ELG1 DNA repair inconclusive.
For COc1ccc2c(c1)C(=O)[C@H](O)[C@@H](c1ccc(OC)c(Br)c1)O2 the results were Gal4-VP16 FLuc 13µM*!, TDP1 cell CPT inconclusive, TDP1 cell noCPT inconclusive, RORg inh 7.1µM*, IL1B secr inh 26 and ELG1 DNA repair -20%.
`Cc1cc(C)n(CC(=O)N/N=C/c2ccc([N+](=O)[O-])s2)n1` gave Gal4-VP16 FLuc 8%, TDP1 cell CPT 23µM*, TDP1 cell noCPT inconclusive, RORg inh -11%, IL1B secr inh inconclusive and ELG1 DNA repair 15µM*.
Screening Cn1c(CSCc2ccc(Cl)cc2Cl)n[nH]c1=S returned Gal4-VP16 FLuc 6.3µM*, TDP1 cell CPT inconclusive, TDP1 cell noCPT inconclusive, RORg inh 0.79µM*, IL1B secr inh 7 and ELG1 DNA repair -2%.
`Cc1c(-c2ccccc2)nc2ccccc2c1C(=O)NCc1cccs1` gave Gal4-VP16 FLuc 3%, TDP1 cell CPT inconclusive, TDP1 cell noCPT 16µM*, RORg inh 45%, IL1B secr inh -6 and ELG1 DNA repair inconclusive.
For CN(C)c1ccc(C(CNS(=O)(=O)c2ccc3ccccc3c2)c2c[nH]c3ccccc23)cc1 (stereo not given) the results were Gal4-VP16 FLuc 7%, TDP1 cell CPT inconclusive, TDP1 cell noCPT inconclusive, RORg inh 30%, IL1B secr inh -17 and ELG1 DNA repair inconclusive.
For COC(=O)CN1CCC(=O)c2ccccc2S1(=O)=O the results were Gal4-VP16 FLuc -4% and RORg inh -4%.
COc1ccc(S(=O)(=O)N(Cc2cc3cc(C)ccc3[nH]c2=O)CC2CCCO2)cc1 (stereo not given) was read as Gal4-VP16 FLuc 3%, TDP1 cell CPT inconclusive, TDP1 cell noCPT 21µM*, RORg inh 1%, IL1B secr inh -16 and ELG1 DNA repair -19%.
Screening Cc1nnc(C)c2c(C)n(-c3ccccc3N)c(C)c12 returned Gal4-VP16 FLuc 2%, TDP1 cell CPT 21µM*, TDP1 cell noCPT inconclusive, RORg inh 3%, IL1B secr inh -3 and ELG1 DNA repair 16%.
Screening COc1ccc(-c2cc(C(=O)Nc3ccccc3O)c3ccccc3n2)cc1OC returned Gal4-VP16 FLuc 5%, TDP1 cell CPT -30%, TDP1 cell noCPT inconclusive, RORg inh 14%, IL1B secr inh 21 and ELG1 DNA repair 23µM*.
